Screening data from PubChem BioAssay.
Rows were chosen to be rich in hits. Some 2.9% of all compounds tested hit in one or more screens of this group.
ATXN viability: cell viability loss in ATXN counter-screen | S2 cells (HEK-293 line with an ATXN2-luciferase reporter) viability, CellTiter-Fluor protease fluorescence, 24 h | Potency, µM (titrated, usually from 56.7 µM), usual class: cytotoxic | 400,000 compounds, 0.49% hits | AID 651635; note: nearly all actives have a fitted effect of over 40% in size
A549 viability: kills or reduces viability of A549 cells in Nrf2 counter-screen | Potency, µM (highest dose often 46 µM), without a hit: top-dose activity change, negative = cytotoxicity, most hits filed as inhibitors | AID 504648 | 390,000 compounds, 0.16% hits | A549 ARE-Fluc cells, CellTiter-Fluor viability, 18-24 h; note: % is set by controls: 0 for no effect and ±100 for the full control effect
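A549 ARE-Fluc cells in 5% FBS OPTI-MEM, 5000 cells/well, rested 2 h then exposed to compounds in concentration-response for 18-24 h at 37 °C. Viability by CellTiter-Fluor fluorescence (Ex 405/Em 525) after 30 min; luciferase luminescence (BugLite, 15 min, RT) read afterwards.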
ATXN2 expr inh: inhibitors of ATXN2 expression | AID 1745845 | Potency, µM (top dose mostly 57 µM), without a hit: top-dose activity change, negative = inhibition, usual class: inhibitors | HEK-293 ATXN2-luciferase reporter, luminescence, 24 h | 360,000 compounds, 0.72% hits; note: % is set by controls: 0 for no effect and ±100 for the full control effect; nearly all actives have a fitted effect of over 55% in size
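qHTS (up to 57 uM final) was run with 24 h compound exposure of reporter cells at 37 °C. Each well was multiplexed: SteadyGlo luminescence measured ATXN2-luciferase expression after a fluorogenic Gly-Phe-AFC viability readout (25 uM final).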
Nrf2 activator: Nrf2 pathway activation. AREc32 ARE-luciferase reporter (MCF7-derived line), luminescence, 24 h. Potency, µM (series often up to 46.1 µM), for inactives: top-dose activation, actives largely listed as activators. 410,000 compounds, 0.31% hits; note: % of control where 0% means no effect; nearly all actives have a fitted effect of over 65% in size
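Each well held 1000 AREc32 cells, which were incubated with compound for 24 hr at 37 deg C after overnight attachment, and ARE reporter activity was quantified by firefly luciferase luminescence.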
Nrf2 block: Nrf2 pathway inhibition; A549 ARE-Fluc reporter, luciferase luminescence, 18-24 h; 360,000 compounds, 2.1% hits; Potency, µM (series often up to 46 µM), for inactives: at the top dose activity change, negative = inhibition, usual class: inhibitors; AID 504444; note: % is set by controls: 0 for no effect and ±100 for the full control effect; nearly all actives have a fitted effect of over 60% in size
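Two sequential reads on A549 ARE_Fluc cells exposed to compound for 18-24 h: a CellTiter-Fluor fluorescence read for viability, then a luciferase luminescence read for Nrf2/ARE activity.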
Active calls of the source: *; [ ] = another dose, or the depositor's remark. Calls come from the whole dose curve; as a rule, active = well fitted curve in the direction sought with a large enough effect; inconclusive = small, poorly fitted or top-dose-only effect, or another doubt; inactive = no such curve, though single readings can be large; an effect the other way counts as inactive or inconclusive. Potency is the fitted concentration of half-maximal effect.

Results for COc1ccc(-c2cnn3cc(-c4cccc(Cl)c4)cnc23)cc1 ?
ATXN viability: inactive; A549 viability: -1%; Nrf2 activator: 1%; Nrf2 block: -3%

How did Cc1ccccc1CNC(=O)c1ccc2nc(SCc3ccc(F)cc3)n(C)c2c1 do in these assays?
ATXN viability: inactive; A549 viability: -1%; ATXN2 expr inh: -4%; Nrf2 activator: 1%; Nrf2 block: inconclusive

How did O=C(Nc1ccccc1F)c1ccc(-c2cccc([N+](=O)[O-])c2)o1 do in these assays?
ATXN viability: inactive; A549 viability: -1%; ATXN2 expr inh: 4%; Nrf2 activator: 1.4µM*; Nrf2 block: inconclusive

Results for CCCCCCCCN1C(=O)[C@H](CC(=O)N2CCN(C(=O)C3CC3)CC2)C[C@@]2(C(=O)OCC)CCCC=C12 ?
ATXN viability: 14µM*; ATXN2 expr inh: inconclusive; Nrf2 activator: 7%

Results for COc1cccc(/C=C/C(=O)c2ccc[nH]2)c1 ?
ATXN viability: inactive; A549 viability: -2%; ATXN2 expr inh: 102%; Nrf2 activator: 16µM*; Nrf2 block: inconclusive

How did Cc1nc(S(=O)(=O)NC2CCCCC2)c(C#N)c(C)c1Cl do in these assays?
ATXN viability: inactive; A549 viability: -9%; ATXN2 expr inh: 7%; Nrf2 activator: 13µM*; Nrf2 block: -9%

How did Nc1[nH]c(C(=O)c2ccccc2)c(-c2ccc(Br)cc2)c1C(=O)NCCc1c[nH]c2ccccc12 do in these assays?
ATXN viability: 22µM*; ATXN2 expr inh: inconclusive; Nrf2 activator: 0%

How did N#Cc1ccc(OCC(=O)Nc2cccc(S(=O)(=O)NC3=NCCCCC3)c2)cc1 do in these assays?
ATXN viability: inactive; A549 viability: -12%; ATXN2 expr inh: 4%; Nrf2 activator: 0%; Nrf2 block: 0%

Results for O=C1C=C(C#Cc2ccccc2)C[C@@H](c2ccc(F)cc2)C1 ?
ATXN viability: inconclusive; ATXN2 expr inh: inconclusive; Nrf2 activator: 8.9µM*

Results for O=C(Nc1cccc(C(F)(F)F)c1)c1cc(-c2cccs2)on1 ?
ATXN viability: inactive; A549 viability: 0%; ATXN2 expr inh: -14%; Nrf2 activator: 0%

How did COc1ccc(OC)c(NC(=O)[C@@H]2CCCN2C(=O)c2cccs2)c1 do in these assays?
ATXN viability: inactive; A549 viability: -10%; ATXN2 expr inh: 7%; Nrf2 activator: 0%; Nrf2 block: 2%

What do the screens show for `Cc1ccc(-n2cnc3c(sc4nc(N5CCOCC5)c5c(c43)CCCC5)c2=O)cc1`?
ATXN viability: inactive; A549 viability: -1%; ATXN2 expr inh: -32%; Nrf2 activator: 0%; Nrf2 block: 10%

What do the screens show for `O=C(Nc1cccc([N+](=O)[O-])c1)c1ccncc1`?
ATXN viability: inactive; A549 viability: 7%; ATXN2 expr inh: 5%; Nrf2 activator: 11µM*; Nrf2 block: 6%

What do the screens show for `Cc1ccc(CNS(=O)(=O)c2ccc3c(c2)CCN3S(C)(=O)=O)cc1`?
ATXN viability: inactive; A549 viability: 10%; ATXN2 expr inh: -13%; Nrf2 activator: -1%

Results for Cn1c(=O)c2[nH]c(Cc3cccc4ccccc34)nc2n(C)c1=O ?
ATXN viability: inactive; A549 viability: -8%; ATXN2 expr inh: -28%; Nrf2 activator: 3%; Nrf2 block: 21µM*

What do the screens show for `COc1ccc(Br)cc1CN(C)C(=O)C1=CC=CN2CCS(=O)(=O)N=C12`?
ATXN viability: inactive; A549 viability: -11%; ATXN2 expr inh: 2%; Nrf2 activator: 0%; Nrf2 block: 16µM*

What do the screens show for `Cc1ccc(S(=O)(=O)CCC(=O)Nc2sccc2C(N)=O)cc1`?
ATXN viability: inactive; A549 viability: -8%; ATXN2 expr inh: 29%; Nrf2 activator: 8%; Nrf2 block: -6%

Results for COc1ccc(NC(=O)Nc2cnccn2)c(OC)c1 ?
ATXN viability: inactive; A549 viability: -9%; ATXN2 expr inh: 21%; Nrf2 activator: 2%; Nrf2 block: 1%

What do the screens show for `CCOC(=O)C1=C(c2ccccc2)NC(SCC(=O)Nc2ccc(C)cc2)=C(C#N)C1c1ccco1` (stereo not drawn)?
ATXN viability: inactive; A549 viability: -17%[1.84 µM]; ATXN2 expr inh: -13%; Nrf2 activator: 0%; Nrf2 block: 21µM*

Results for CCOc1ccccc1NC(=O)Nc1ccc2c(c1)OCO2 ?
ATXN viability: inactive; A549 viability: 13%; ATXN2 expr inh: 22%; Nrf2 activator: 0%; Nrf2 block: 10%

How did CCn1c(=O)cc(SCC(=O)Nc2ccc(C)c(F)c2)c2ccccc21 do in these assays?
ATXN viability: inconclusive; A549 viability: -4%; ATXN2 expr inh: -25%; Nrf2 activator: -1%; Nrf2 block: 23µM*

Results for C#CCn1c(=NC(=O)c2ccco2)sc2cccc(Cl)c21 ?
ATXN viability: inconclusive; A549 viability: -3%; ATXN2 expr inh: 1%; Nrf2 activator: 4µM*; Nrf2 block: 5%

How did Cc1nc(-c2ccc(Cl)cc2)sc1C1(C)CC(c2ccncc2)=NO1 (stereo not drawn) do in these assays?
ATXN viability: inactive; A549 viability: 11%; ATXN2 expr inh: -6%; Nrf2 activator: 8%; Nrf2 block: -18%

What do the screens show for `COc1ccc(C(Nc2ccccn2)c2c(NC(=O)c3ccco3)sc(C)c2C)cc1` (stereo not drawn)?
ATXN viability: inconclusive; A549 viability: 0%; Nrf2 activator: 23%; Nrf2 block: inconclusive

Results for Cc1c(C(=O)N/N=C/c2ccccc2)[nH]c2ccc(Cl)cc12 ?
ATXN viability: inconclusive; A549 viability: 1%; Nrf2 activator: 1%; Nrf2 block: 12%

Results for Cc1nn(-c2ccccc2)c(Cl)c1C(=O)NC1CCCCC1 ?
ATXN viability: inconclusive; A549 viability: 29%; ATXN2 expr inh: -14%; Nrf2 activator: 2%; Nrf2 block: -23%

Results for N#Cc1ccccc1Oc1ccc(S(=O)(=O)N2CCCCC2)cn1 ?
ATXN viability: inactive; A549 viability: -2%; ATXN2 expr inh: 21%; Nrf2 activator: -1%; Nrf2 block: 24%

Results for O=C(N/N=C/c1ccccc1)c1ccc2c(c1)OCO2 ?
ATXN viability: inactive; A549 viability: -2%; ATXN2 expr inh: -20%; Nrf2 activator: -1%; Nrf2 block: 1%

Results for Clc1ccc(-n2cc(-c3ccc(Br)cc3)[n+]3c2CCCCC3)cc1 ?
ATXN viability: inactive; A549 viability: -5%; Nrf2 activator: -1%; Nrf2 block: -13%

Results for Oc1ccc(C[C@H]2CNC(=S)N2CC2CCCN2C[C@H](Cc2ccc(O)cc2)N2C[C@H](Cc3ccc(O)cc3)N(CC3CCCCCC3)C2=S)cc1 (stereo partly drawn) ?
ATXN viability: inconclusive; A549 viability: -13%; ATXN2 expr inh: 20µM*; Nrf2 activator: -3%; Nrf2 block: inconclusive

What do the screens show for `Cc1ccc(S(=O)(=O)N/N=C2/CC(c3ccccc3)Oc3ccccc32)cc1[N+](=O)[O-]` (stereo not drawn)?
ATXN viability: inactive; A549 viability: -15%; ATXN2 expr inh: 13%; Nrf2 activator: 14%; Nrf2 block: inconclusive
